The list is not random: actives were taken first. Their share in the collection is about 3%.
SNCA expr inhib = reduces expression of the alpha-synuclein gene | HEK-293 SNCA-luciferase knock-in, luminescence, 24 h | Potency, µM (highest dose often 57.2 µM), most hits filed as inhibitors | actives 0.17% (n = 140,000); note: nearly all actives have a fitted effect of over 45% in size
IP6K1 inhibitor = inhibitors of human IP6K1 | IP6K1 kinase, ADP-Glo luminescence, 2 h; stronger effect = lower value | activity change, % (series mostly up to about 58 µM) | actives 0.81% (n = 140,000); in the data active = activity change below about -25%
Target sequence (Q92551 whole entry, looked up): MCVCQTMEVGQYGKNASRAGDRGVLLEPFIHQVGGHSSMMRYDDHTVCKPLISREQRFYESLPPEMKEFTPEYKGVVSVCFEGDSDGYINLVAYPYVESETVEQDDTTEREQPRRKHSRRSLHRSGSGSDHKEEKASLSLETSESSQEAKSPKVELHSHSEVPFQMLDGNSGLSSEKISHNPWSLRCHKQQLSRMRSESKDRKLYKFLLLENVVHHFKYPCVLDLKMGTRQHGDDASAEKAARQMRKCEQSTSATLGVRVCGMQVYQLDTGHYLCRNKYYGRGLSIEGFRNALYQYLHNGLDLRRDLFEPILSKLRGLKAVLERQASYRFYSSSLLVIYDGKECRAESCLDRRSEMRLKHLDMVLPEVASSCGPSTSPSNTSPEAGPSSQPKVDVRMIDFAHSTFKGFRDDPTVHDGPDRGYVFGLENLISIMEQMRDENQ
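ADP-Glo luminescence measures ADP made by human IP6K1 during a 2 h RT reaction with ATP/IP6 (mix at 1.3 mM/130 uM); top library doses 57.5 and 19.1 uM final.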
SNCA viab count = reduces viability of HEK-293 SNCA reporter cells; HEK-293-SNCA-luc viability, GF-AFC fluorescence, 24 h; Potency, µM (titrated, usually from 57.1 µM), most hits filed as cytotoxic; actives 0.12% (n = 150,000); note: nearly all actives have a fitted effect of over 30% in size
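HEK-293-SNCA-luc cells (1500/well) plated 24 h, then exposed 24 h to a dilution series; GF-AFC added 30 min at 37C, fluorescence 405/540 nm; normalised to medium-only and DMSO wells, Hill fit.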
KDM5B inh = inhibitors of human KDM5B histone demethylase | Potency, µM (doses to about 57.7 µM), actives largely listed as inhibitors | Q9UGL1 | KDM5B demethylase, FDH-coupled NADH fluorescence (FDH is formaldehyde dehydrogenase) | actives 2.6% (n = 220,000) | AID 1347165; note: nearly all actives have a fitted effect of over 70% in size
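Coupled FDH/NAD⁺ fluorescence readout. KDM5BΔAP 200 nM final; compound titration, 10 min RT preincubation; substrate mix 12.5 µM H3K4me3, 25 µM 2-OG, 50 µM Fe(II), 100 µM ascorbate, 0.25 mM NAD⁺, 0.25 U/mL FDH; ΔRFU over 30 min.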
Large screens that a line does not name were inactive; ! = not active in a repeat. Unless noted, calls come from the whole dose curve; as a rule, active = well fitted curve in the direction sought with a large enough effect; inconclusive = small, poorly fitted or top-dose-only effect, or another doubt; inactive = no such curve, though single readings can be large; an effect the other way counts as inactive or inconclusive.

CC(C)NC(=O)c1ccc(-c2nnc3ccc(NC(=O)C4CCC4)cn23)cc1	KDM5B inh 25µM
Cc1cnc(NC(=O)CCc2ncc(-c3ccccc3F)o2)s1	none (no result: SNCA expr inhib, IP6K1 inhibitor, SNCA viab count)
COCCNc1ncc(-c2ccc(F)cc2)c2c1OCC2	KDM5B inh 31.6µM
Cc1cc(C)n2nc(C(=O)N3CCC4(CC3)C(=O)Nc3ccccc34)cc2n1	KDM5B inh 28µM
CC(C)CCN1CCCCCCNC(=O)[C@@H]2CCC[C@@H]21	KDM5B inh 10µM
CN(C)CCNC(=O)c1ccc2c(=O)n3c(nc2c1)CCCCC3	none
CCCn1cc(C(=O)NCC2COc3cc(OC)ccc3C2)c(C)n1 (stereo not given)	SNCA expr inhib inconclusive
COc1ccccc1-c1ccnc(N[C@H]2CO[C@H]3[C@@H]2OC[C@@H]3NS(=O)(=O)c2ccc3ccccc3c2)n1	KDM5B inh inconclusive
CCOc1ccc(NC(=O)c2ccc(-c3nnc4ccc(NC(=O)C5CC5)cn34)cc2)cc1	KDM5B inh inconclusive
C#CCN(C)C(=O)C[C@@H]1c2nc(-c3cccnc3)sc2C[C@@H]2[C@](C)(CO)[C@H](O)CC[C@]21C	KDM5B inh 32µM
COCCNC(=O)c1cc(-c2ccc(OC)cc2)nc2onc(C3CCNC3)c12 (stereo not given)	KDM5B inh 79µM
c1ccc2c(c1)COC1(CCNC1)CN2CC1CCCCC1 (stereo not given)	KDM5B inh inconclusive
Cc1nn2c(c1-c1cccnc1N1CCOCC1)N(CC1CC1)CCC2	KDM5B inh 35µM
COc1ccc(F)cc1-c1ccc(CN2CCCCC2C(=O)NCc2ccccc2F)cc1 (stereo not given)	none (no result: SNCA expr inhib, SNCA viab count, KDM5B inh)
COc1ccc(C(=O)N2CCC3(CC2)CC(=O)c2ccc(Cl)cc2O3)cc1	none
CCOC(=O)C1(Cc2cccc(C(F)(F)F)c2)CCN(Cc2cn(CC)nc2C)CC1	SNCA expr inhib inconclusive
O=C(NCc1ccncc1)c1nc(-c2cccnc2)c2cnccn12	KDM5B inh inconclusive
COc1ccc(C(=O)N[C@@H]2CCC[C@@H]2C(=O)NCc2ccc(C)c(C)c2)cc1	none
COC(=O)CNC(=O)c1nc(-c2ccc(Cl)cc2)c2ccccn12	SNCA viab count inconclusive, KDM5B inh 20µM
COCCCNc1nc2c(S(=O)(=O)c3ccc(C)cc3)nnn2c2ccccc12	SNCA expr inhib inconclusive, KDM5B inh 79µM
CSc1ccc(-c2noc(-c3ncn4c3COC(c3ccccc3Cl)C4)n2)cc1 (stereo not given)	KDM5B inh 25µM
O=[S+]([O-])(NC1CCN(c2nccc(Nc3ccccc3F)n2)CC1)c1ccccc1	none (no result: KDM5B inh)
COCCOc1ccc(C(=O)N[C@@H]2CN(C(=O)Nc3ccc(F)cc3)CCC[C@H]2O)cc1	none
O=C(NCc1nnc2c(-c3nc(C4CC4)no3)cccn12)c1ccccc1Cl	KDM5B inh inconclusive
COc1ccc2[nH]c3c(c2c1)CCNC31CCN(C2CCCC2)CC1	SNCA expr inhib inconclusive, KDM5B inh 22.4µM
O=C(NCc1ccc(F)c(F)c1)c1nc2sccn2c1-c1ccccc1	none (no result: KDM5B inh)
CCCCn1c(=O)c2ccccc2n(CC(=O)N(C)c2cccc(C)c2)c1=O	none (no result: SNCA expr inhib, IP6K1 inhibitor, SNCA viab count)
O=C(O)CCc1cc2n(n1)CCCN(C(=O)c1cc3c([nH]c1=O)CCC3)C2	KDM5B inh 28.2µM
CCOc1ccccc1C(=O)NCc1nnc2cc(-c3nc(CC)no3)ccn12	KDM5B inh 28µM
Cn1cc(-c2ccc3nnc(Sc4ccc5ncccc5c4)n3n2)cn1	none (no result: IP6K1 inhibitor, KDM5B inh)
C[C@@H](NC(=O)C[C@@H]1c2nc(-c3cccnc3)sc2C[C@@H]2[C@](C)(CO)[C@H](O)CC[C@]21C)c1ccccc1	KDM5B inh 32µM
O=C(Nc1ccccc1)NC1CCN(c2nc3ncccc3o2)CC1	KDM5B inh 25µM!
O=C(NCc1nc(-c2cccc(F)c2)c(-c2ccccn2)[nH]1)N1CCCC1	KDM5B inh 22µM
C#CCNC(=O)C[C@@H]1c2nc(NC(=O)C(C)(C)C)sc2C[C@@H]2[C@](C)(CO)[C@H](O)CC[C@]21C	none
Cc1ccc(-c2ccc3ncn(Cc4ccccn4)c(=O)c3n2)c(C)c1	KDM5B inh 32µM
CSc1ccc(-c2cccc(CN3CCC(NC(=O)Nc4ccccc4)CC3)c2)cc1	none (no result: SNCA expr inhib, SNCA viab count, KDM5B inh)
O=C(NCc1ccc2c(c1)OCO2)c1nc(-c2cccc(C(F)(F)F)c2)c2cnccn12	KDM5B inh 28µM
COC(=O)CNC(=O)c1cc(-c2ccc(Cl)cc2Cl)c2nncn2n1	KDM5B inh 45µM
COCCN1CCC2(C1)CN(C)c1ccc(C(=O)NCc3ccccc3)cc12 (stereo not given)	KDM5B inh 35.5µM
COc1ccccc1-c1ccnc(N[C@H]2CO[C@H]3[C@@H]2OC[C@@H]3NS(=O)(=O)c2cccs2)n1	KDM5B inh inconclusive
O=C(Nc1ccc2c(N3CCCCC3)ncnc2c1)c1ccc(F)cc1F	none
c1cc(-c2noc([C@@H]3CCCN3Cc3ncc[nH]3)n2)cc(N2CCOCC2)n1	KDM5B inh 32µM
O=C1NCCCCCCN(Cc2ccncc2)[C@@H]2CN(Cc3ccncc3F)CC[C@H]12	KDM5B inh 20µM
O=C(Nc1ccccc1)N[C@H]1C[C@H]2C(=O)NC[C@@H](CCC(=O)N3CCN(c4ccccc4)CC3)N2C1	none
O=C(NCc1nnc2ccc(-c3ccc(Cl)cc3)nn12)C1(c2ccccc2)CC1	KDM5B inh 20µM
COc1ccc(Cc2nc3nccc(-c4cc(OC)c(OC)c(OC)c4)n3n2)cc1	KDM5B inh 14.1µM
O=C(c1ccncc1)N1CC2CCC(C1)N2Cc1ccc(-c2cccs2)cc1	KDM5B inh 79µM
C=C1C(=O)O[C@@H]2[C@H]1CC(=O)[C@H](C)[C@@](O)(C(=O)/C=C/C)[C@H]2OC(=O)C(C)CC (stereo not given in full)	SNCA viab count 9.3µM (no result: SNCA expr inhib, KDM5B inh)
Cc1cn2nc(C(=O)Nc3ccc(Cl)cc3C)cc2c(N(C)Cc2ccccc2)n1	none
CCCc1noc(-c2ccn3c(CNC(=O)c4ccccc4Cl)nnc3c2)n1	none
COc1ccc(C(CC(=O)N(C)C)c2ccccc2)cc1 (stereo not given)	none
CN(C)Cc1nnc(C2CC(NC(=O)c3nc4ccccc4[nH]3)C2)n1C (stereo not given)	KDM5B inh 22.4µM
CN(Cc1ccccc1)C(=O)C[C@@H]1c2nc(NC(=O)c3ccc(F)cc3)sc2C[C@@H]2[C@](C)(CO)[C@H](O)CC[C@]21C	KDM5B inh 35µM
Cc1cc(-c2cc3c(cn2)CN(Cc2ccccc2F)CCN3)ccn1	KDM5B inh 35µM
COCCn1ccc2c(C3=CCOCC3)nc(-c3cccc(N[S+](C)(=O)[O-])c3)cc21	none
O=C1c2cc(N3CCOCC3)nc(-c3cccc(F)c3)c2CN1Cc1ccccc1	KDM5B inh 32µM
O=C(NCc1ccc2c(c1)OCO2)c1nc(-c2ccc(F)cc2)c2cnccn12	KDM5B inh inconclusive
COCCCNC(=O)C1(C)CN(C)Cc2ccc(NCc3ccccc3)nc21 (stereo not given)	KDM5B inh 32µM

Screening data as filed in PubChem BioAssay.
